# Measured values from PubChem BioAssay (NCI).
# This is part of a sample that, as a whole, favours compounds with a hit. Of some 79,000 tested, about 15% had one in any assay. Unmarked numbers belong to inactive results. The source made the active and inactive calls. Cut-off read from the data, not from the text of the source: active = growth inhibition above about 70%; inactive = the rest.
# Assays:
# [1] = NCI Yeast Anticancer Drug Screen. Data for the rad50 strain (AID 155);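 note: 0% = growth of vehicle-only cultures of the same strain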; details: S. cerevisiae rad50 strain growth inhibition, stronger effect = higher value
# Summary of the method: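 Yeast carrying a defined DNA repair defect were exposed to test compounds, and growth was compared with vehicle-treated controls to give percent inhibition.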
# [2] = NCI Yeast Anticancer Drug Screen. Data for the mec2-1 strain (AID 157); details: S. cerevisiae mec2-1 strain, stronger effect = higher value
# Summary of the method: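 Test agents were screened against the mec2-1 yeast strain, with defined DNA repair or cell cycle alteration. Growth was scored as inhibition against vehicle-only controls.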
# [3] = NCI Yeast Anticancer Drug Screen. Data for the sgs1 mgt1 strain (AID 161);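 note: 0% = growth of cultures given vehicle only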; details: S. cerevisiae sgs1 mgt1 strain, stronger effect = higher value
# Summary of the method: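 Test agents were incubated with a DNA-repair-mutant yeast strain. Growth was then read and compared against vehicle-treated controls.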
# [4] = NCI Yeast Anticancer Drug Screen. Data for the cln2 rad14 strain (AID 165);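 note: 0% = growth equal to vehicle treated cultures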; details: S. cerevisiae cln2 rad14 strain, stronger effect = higher value
# Summary of the method: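 Growth of compound-exposed yeast (cln2 rad14 genotype) measured and expressed as inhibition relative to vehicle.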
# [5] = NCI Yeast Anticancer Drug Screen. Data for the bub3 strain (AID 167); details: S. cerevisiae bub3 mutant strain, stronger effect = higher value
# Summary of the method: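 Compounds were applied to a genetically altered yeast strain carrying a cell-cycle control defect. Growth inhibition was scored against vehicle-treated controls.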
# [6] = NCI Yeast Anticancer Drug Screen. Data for the mlh1 rad18 strain (AID 175); details: S. cerevisiae mlh1 rad18 strain growth inhibition, stronger effect = higher value
# Summary of the method: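 In this whole-cell yeast screen, a strain with altered DNA damage repair is challenged with compound, and its growth is measured against matched vehicle-treated controls.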
# [7] = at 5.0 µM (retest, dose inferred, filed as 0.5)
# [8] = at 50.0 µM (retest, dose inferred, filed as 5.0)
Compound,"growth inhibition [1, 7]","growth inhibition [1, 8]",growth inhibition ([1]; at 50.0 µM),"growth inhibition [2, 7]","growth inhibition [2, 8]",growth inhibition ([2]; at 50.0 µM),"growth inhibition [3, 7]","growth inhibition [3, 8]",growth inhibition ([3]; at 50.0 µM),"growth inhibition [4, 7]","growth inhibition [4, 8]",growth inhibition ([4]; at 50.0 µM),"growth inhibition [5, 7]","growth inhibition [5, 8]",growth inhibition ([5]; at 50.0 µM),"growth inhibition [6, 7]","growth inhibition [6, 8]",growth inhibition ([6]; at 50.0 µM)
C(/C=C/CC=Nc1ccccc1)=Nc1ccccc1,3%,4%,4.4%,2%,3%,30.6%,0%,6%,12.1%,-4%,-4%,42.2%,-4%,-3%,-7.75%,7%,3%,-29.7%
O=C(O)CCCCCCCCC(=O)O.[Ag],99% (active),99% (active),90.2% (active),99% (active),99% (active),93% (active),100% (active),99% (active),93.8% (active),70% (active),99% (active),92.2% (active),99% (active),99% (active),92.5% (active),99% (active),99% (active),91.5% (active)
Cc1ccc(C2SCC(=O)N2c2ccc(-n3c(-c4ccccc4)nc4ccccc4c3=O)cc2)cc1 (stereo not given),-16%,90% (active),75.3% (active),-8%,55%,67.5%,-10%,81% (active),77.2% (active),-16%,87% (active),83.2% (active),-24%,74% (active),72.7% (active),-8%,88% (active),79.8% (active)
Cc1ccc(Sc2ccc(C)cc2[N+](=O)[O-])c([N+](=O)[O-])c1,33%,40%,2.7%,31%,35%,-10.7%,69%,68%,66.2%,39%,37%,20.5%,56%,56%,29.1%,43%,53%,-8.85%
CCCCCCCCCCCCNC(=O)C[n+]1cccc(C(N)=O)c1,3%,88% (active),79% (active),-3%,90% (active),19.8%,-2%,97% (active),-2.6%,-6%,67%,36.4%,-9%,76% (active),50.8%,-1%,85% (active),51.4%
CCn1c2ccccc2c(=O)c2c(OC)ccc(OC)c21,2%,73% (active),77.6% (active),4%,51%,-1.7%,0%,94% (active),81.5% (active),-1%,24%,49.4%,28%,75% (active),52.6%,-1%,87% (active),89.8% (active)
CCC(C)NC(=S)N/N=C(\C)c1ccccn1 (stereo not given),20%,100% (active),78% (active),19%,99% (active),85.7% (active),5%,98% (active),90.6% (active),33%,100% (active),90% (active),0%,100% (active),90.5% (active),39%,99% (active),89.2% (active)
CC1(C)CC(N(C(=O)/C=C/c2ccc([N+](=O)[O-])o2)C2CCCCC2)CC(C)(C)N1,-5%,97% (active),5.6%,-3%,98% (active),13.9%,-2%,99% (active),40.2%,-6%,97% (active),25.1%,-4%,99% (active),7.95%,-1%,97% (active),85% (active)
O=C(C[N+]12CN3CN(CN(C3)C1)C2)c1ccc(Cl)cc1Cl,-2%,-4%,99.3% (active),9%,5%,99.5% (active),-20%,-4%,99.4% (active),-1%,-6%,99.2% (active),0%,-2%,99.3% (active),-12%,-26%,99.4% (active)
CC1=NOC(=O)/C1=C/C=C/c1ccccc1,-7%,47%,87.1% (active),3%,79% (active),86.3% (active),9%,89% (active),90.3% (active),22%,28%,40.1%,-23%,66%,60.8%,2%,80% (active),79.2% (active)
